# Measured values taken from PubChem BioAssay (NCI).
# “And” between values parts separate entries of the source, which are not always exact repeats. Equal values may be shown once. Compounds without any hit were thinned out: in the full panel of roughly 83,000, 20% have a hit.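 Cells were grown in 96-well plates and exposed to the test compound at a single concentration for 48 hours; results are reported as percent growth, with values below 10 considered active.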 Unmarked numbers belong to inactive results. The source made the active and inactive calls.
# Tested on: MDA-MB-468 breast
# Test: NCI-60 one-dose screen, 48 h (100 = growth as untreated, 0 = no growth, -100 = all killed)
# Conditions: 10 µM unless noted
row,Compound,growth
1,Oc1ccccc1-c1nnc(SCc2ccc(O)c3ncccc23)n1-c1ccccc1,0.833% (active)
2,N#C/C(=C\c1cccc2cnccc12)N1N=NC2C=CC=CC21 (stereo not given),32.9%
3,NC(=S)N/N=C(\c1ccc(Br)cc1)C1CC1,20% and 19%
4,NS(=O)(=O)c1ccc(Nc2cc(-c3ccccc3)nc(SCC(=O)c3ccccc3)n2)cc1,99.3%
5,Fc1ccc(Nc2ncnc3ccc(-c4cn[nH]c4)cc23)cc1Cl,-21.9% (active)
6,CC(=O)[C@H]1CC[C@H]2[C@@H]3C[C@H](C)C4=CC(=O)CC[C@]4(C)[C@H]3C(=O)C[C@]12C,106%
7,COc1ccc(-c2c(N)n[nH]c2-c2cc(OC)c(OC)c(OC)c2)cc1,-0.0987% (active)
8,CC(C)(C)n1cc(-c2ccnc(NCCCNS(=O)(=O)c3cccc4ccccc34)c2)c(-c2cccc(F)c2)n1,52.5%
9,Cc1ccc(-c2nc3nc(-c4ccccc4)nc(N4CCN(S(=O)(=O)c5ccccc5)CC4)c3o2)cc1,101%
10,COc1cc(OC)c(C(=O)/C=C/c2ccc(C(F)(F)F)cc2)c(OC)c1,46.3%
11,CNc1nc(S(=O)c2ccc(C#N)cc2)nc2ccccc12 (stereo not given),-4.09% (active)
12,CNC(=O)c1cc(Oc2ccc3c(c2)sc2nc(-c4ccc(N)cc4)cn23)ccn1,40.6%
13,C=C(C)[C@@H]1CC[C@]2(C=O)CC[C@]3(C)[C@H](CC[C@@H]4[C@@]5(C)CCCNC(C)(C)[C@@H]5CC[C@]43C)[C@@H]12,64.6%
14,C#Cc1cccc(Nc2nc3cc([N+](=O)[O-])ccc3nc2Nc2ccc(O)cc2)c1,27.1%
15,CCC(=O)Oc1c(C)cc(O)c2ccccc12,5.03% (active)
16,C=C(C)C(=O)Nc1ccc(NC(C)C)cc1,111%
17,COc1ccc2cc(-c3ccnc4c(N=Nc5ccc(Cl)cc5)c(N)nn34)ccc2c1,98.8%
18,NC(=O)c1ccc(Br)o1,103%
19,Cc1nc2ccccc2c(/C=C/c2ccc(C(F)(F)F)cc2)c1C(=O)/C=C/c1ccccc1,-51% (active)
20,COc1cccc2c(=O)c3c(sc12)c(N1CCNCC1)nc1ccccc13,50.2%

row,Compound,growth
1,COc1cccc(N=Nc2cccc(OC)c2)c1,87.2%
2,O=C(/C=C/c1cc(Cl)ccc1Cl)Nc1ncc(Cc2ccc(Cl)cc2)s1,23.8%
3,N#CSc1c[nH]c2ccc(/C=C/C(=O)/C=C(/C=C/c3ccc4[nH]cc(SC#N)c4c3)OB(F)F)cc12,-49% (active)
4,CC1CCN(CCCCCOc2ccc3oc4cc(Cl)ccc4c(=O)c3c2)CC1,57.7%
5,Oc1c(CN2CCN(c3ccccc3F)CC2)cc(Br)c2cccnc12,-43% (active)
6,COc1cc2c3c(n([C@@H]4CCOC4)c(=O)c2cc1OC)-c1cc2c(cc1C3=O)OCO2,11.2%
7,O=C1/C(=C\c2ccc(Br)o2)SC(=S)N1CCc1ccc(O)cc1,28.2%
8,Cn1cc(-c2nn3cc(-c4cccnc4)nc3s2)c2cc(F)ccc21,66.3%
9,Cc1nn(-c2ccccc2)c(Oc2ccccc2)c1/C=N/NC(=O)Cn1c(=O)sc2ccccc21,13.7%
10,COc1cc(C(=O)C[n+]2ccc3ccccc3c2)cc(OC)c1OC,98.3%
11,N#C/C(=C\c1ccc(F)cc1)n1nc2cccc(F)c2n1,21.6%
12,Cc1cc(N(CCNc2ccnc3cc(Cl)ccc23)Cc2cccs2)nc(Cl)n1,-65.2% (active)
13,COc1cc2ncnc(Nc3ccc(Oc4ccnc(C)c4)c(C)c3)c2cc1NC(=O)CC1CCSS1 (stereo not given),-67% (active)
14,COC(=O)[C@]1(C(C)C)N[C@H](c2cn(-c3ccccc3)nc2-c2ccccc2)[C@@H]2C(=O)N(c3ccc(Cl)cc3)C(=O)[C@@H]21,119%
15,CC(C)(C)CC(C)(C)c1ccc(O)c(Cc2ccc(Cl)cc2Cl)c1,-88.6% (active)
16,OCc1n(Cc2ccc3ccccc3c2)cc[n+]1Cc1ccc2ccccc2c1,-29% (active)
17,CCOC(=O)/C(=C/c1ccccc1)C(=O)c1ccccc1,85.6%
18,Nc1c(-c2nc3ccc(Br)cc3c(=O)[nH]2)nnn1-c1ccccc1,65.6%
19,O=C(Nc1cccc2c1C(=O)c1cccc(NC(=O)c3ccc(C(=O)Nc4cccc5c4C(=O)c4cccc(NC(=O)c6ccccc6)c4C5=O)cc3)c1C2=O)c1ccccc1,91.3%
20,C=C1C(=O)O[C@H]2[C@H]1CC/C(COC(=O)NCCOCCOCC(=O)Nc1ccc(OC)c(C(N)=O)c1O)=C\CC[C@@]1(C)O[C@@H]21,17%
